Source: PubChem
Rows were chosen to be rich in hits. Some 3.7% of all compounds tested hit in one or more screens of this group.
tim23-1 inh: tim23-1 yeast growth inhibition; S. cerevisiae tim23-1 growth, BacTiter-Glo luminescence, 24 h; inhibition, % at 20 µM; hit rate 1.3% among 330,000;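 active = growth inhibition of the mutant yeast at or above 50%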;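 also: temperature-sensitive mutant grown at 25 °C; plate controls were DMSO-treated mutant yeast for no effect and medium wells lacking yeast for full effect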
tim10-1 inh: tim10-1 yeast growth inhibition; S. cerevisiae tim10-1 ts strain growth, BacTiter-Glo, 24 h; inhibition, % at 20 µM; hit rate 2.2% among 330,000; AID 463190;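 active = inhibition of at least 40%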;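 also: mutant grown at 25 °C; 0% = DMSO wells with yeast and 100% = wells holding no yeast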
PfHsp90 yeast 2: inhibits growth of yeast expressing Plasmodium falciparum Hsp90. AID 504621. hit rate 0.32% among 310,000. S. cerevisiae expressing PfHsp90, BacTiter-Glo ATP, 48 h; yeast lacking PDR1 and PDR3 efflux regulators. inhibition, % at 9.4 µM;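 active = every replicate shows inhibition above about 80%, whatever the replicate mean, limit read from the data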;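 also: 0% = DMSO neutral controls and 100% = 20 µM radicicol positive controls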
NLRP3 yeast inh: blocks the NALP3 inflammasome reconstituted in yeast. Yeast reconstituted NLRP3/ASC/caspase-1, beta-gal luminescence, 24 h. inhibition, % at 10 µM. hit rate 0.39% among 330,000. AID 2825;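 active = inhibition of 50% or more; inactive = inhibition below 50%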;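 also: plate controls were induced DMSO wells for no effect and uninduced yeast grown without galactose for full effect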
TIM10 inh: TIM10 yeast growth inhibition | AID 463195 | S. cerevisiae TIM10 strain growth, BacTiter-Glo luminescence, 24 h | hit rate 1.4% among 330,000 | inhibition, % at 10 µM;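 active = inhibition of 40% or more at the single tested concentration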;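 also: wild-type TIM10 isogenic control strain grown at permissive 25 °C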
tim10-1 conf: tim10-1 yeast growth inhibition, confirmed. hit rate 56% among 7,400. AID 463213. shares compounds with tim10-1 inh. inhibition, % at 20 µM. S. cerevisiae tim10-1 ts strain growth, BacTiter-Glo, 24 h;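 active = inhibition of yeast growth at or above a set limit in either of two repeat tests at 20 µM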;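 also: tim10-1 mutant grown at permissive 25 °C to find synthetic lethal compounds; 0% = DMSO yeast wells and 100% = medium wells without yeast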
Active calls of the source: *.

CCOc1ccc(NC(=O)C(C)Oc2ccccc2C(=O)Nc2cccc(Cl)c2Cl)cc1 (stereo not given) was read as tim23-1 inh 10, tim10-1 inh 41*, PfHsp90 yeast 2 -6, NLRP3 yeast inh 10, TIM10 inh 19 and tim10-1 conf 10.
Screening CN(c1ccccc1)S(=O)(=O)c1cccc(NC(=O)c2ccc3ncsc3c2)c1 returned tim23-1 inh 6, tim10-1 inh -2, PfHsp90 yeast 2 0, NLRP3 yeast inh 0 and TIM10 inh -7.
`Cc1cc(C(=O)Nc2nnc(C3CCCCC3)s2)no1` gave tim23-1 inh 47, tim10-1 inh 23, PfHsp90 yeast 2 -5, NLRP3 yeast inh -24 and TIM10 inh 36.
Cc1cc(OCc2cc(C(=O)NC(C)c3c(C)nn(C)c3C)no2)cc(C)c1Cl (stereo not given) was read as tim23-1 inh 32, tim10-1 inh 46*, PfHsp90 yeast 2 -2, NLRP3 yeast inh 17, TIM10 inh 8 and tim10-1 conf 15.
For COC(C/C=C/C(=O)COCc1ccccc1)OC the results were tim23-1 inh 41, tim10-1 inh 46*, PfHsp90 yeast 2 16, NLRP3 yeast inh 11, TIM10 inh 34 and tim10-1 conf 41*.
`COc1ccc(C(=O)NNC(=S)NC(=O)c2ccco2)cc1` gave tim23-1 inh -21, tim10-1 inh 5, NLRP3 yeast inh 26 and TIM10 inh 18.
Screening N#C/C(=C\c1ccc(-c2nc3ccccc3s2)o1)C(N)=O returned tim23-1 inh 28, tim10-1 inh 40*, PfHsp90 yeast 2 -12, NLRP3 yeast inh 1, TIM10 inh 17 and tim10-1 conf 29.
Screening COc1ccc(/C=C/C(=O)C2CC2)cc1Cn1nc(C)c([N+](=O)[O-])c1C returned tim23-1 inh 25, tim10-1 inh 47*, PfHsp90 yeast 2 3, NLRP3 yeast inh 21, TIM10 inh 24 and tim10-1 conf 37*.
Screening COc1ccc(C2=C(N)c3ccccc3C2=O)cc1 returned tim23-1 inh 31, tim10-1 inh -30, PfHsp90 yeast 2 38, NLRP3 yeast inh 30 and TIM10 inh 20.
`O=C(/C=C/c1cc(Br)ccc1F)OCC(=O)N1CCCC1` gave tim23-1 inh 36, tim10-1 inh 21, PfHsp90 yeast 2 -13, NLRP3 yeast inh 2 and TIM10 inh 13.
CCN(C(=O)CSc1nnc(C2CC2)n1-c1ccccc1)C1CCS(=O)(=O)C1 (stereo not given) was read as tim23-1 inh 10, tim10-1 inh -4, PfHsp90 yeast 2 24, NLRP3 yeast inh 11 and TIM10 inh 8.
COc1cc(C(=O)NC(=S)Nc2ccc(Cc3ccncc3)cc2)cc(OC)c1OC was read as tim23-1 inh 40, tim10-1 inh 47*, PfHsp90 yeast 2 -5, NLRP3 yeast inh 9, TIM10 inh 14 and tim10-1 conf 35*.
`Nc1ccccc1C(=O)/C=C/c1ccc2c(c1)OCO2` gave tim23-1 inh 46, tim10-1 inh 44*, PfHsp90 yeast 2 13, NLRP3 yeast inh 25, TIM10 inh 32 and tim10-1 conf 39*.
`CC1=NN(C(N)=S)C(=O)C1N=Nc1c(C)cc(C)cc1C` (stereo not given) gave tim23-1 inh 7, tim10-1 inh 45*, PfHsp90 yeast 2 -32, NLRP3 yeast inh 33, TIM10 inh 37 and tim10-1 conf 26.
Cc1ccc(C)c(N2CCN(C(=O)c3ccc(CS(=O)Cc4ccc(Cl)cc4)o3)CC2)c1 (stereo not given) was read as tim23-1 inh 16, tim10-1 inh 46*, PfHsp90 yeast 2 11, NLRP3 yeast inh 5, TIM10 inh 4 and tim10-1 conf -3.
For COc1ccc(CCN2C(=O)NC(NS(=O)(=O)c3ccc(NC(C)=O)cc3)(C(F)(F)F)C2=O)cc1OC (stereo not given) the results were tim23-1 inh -5, tim10-1 inh -16, PfHsp90 yeast 2 -3, NLRP3 yeast inh 3 and TIM10 inh -13.
For CCOC(=O)c1ccc(S(=O)(=O)Nc2cc(C(C)(C)C)no2)cc1 the results were tim23-1 inh 24, tim10-1 inh 41*, NLRP3 yeast inh -14, TIM10 inh 10 and tim10-1 conf 15.
CC(C)(C)NC(=O)COC(=O)c1cncc(Br)c1 was read as tim23-1 inh 1, tim10-1 inh 2, PfHsp90 yeast 2 24, NLRP3 yeast inh 21 and TIM10 inh 8.
For Cc1cc(C)n2nc(SCC(=O)N(CCC#N)c3ccccc3F)nc2n1 the results were tim23-1 inh 0, tim10-1 inh 0, PfHsp90 yeast 2 17, NLRP3 yeast inh 23 and TIM10 inh -6.
For COc1ccc(C(=O)c2ccc(OC)c(OC)c2)cc1OC the results were tim23-1 inh 18, tim10-1 inh 19, PfHsp90 yeast 2 -2, NLRP3 yeast inh 1 and TIM10 inh 5.
`CCCCOc1cccc(C2C(C(=O)c3cccs3)=C(O)C(=O)N2Cc2cccnc2)c1` (stereo not given) gave tim23-1 inh 13, tim10-1 inh 11, PfHsp90 yeast 2 18, NLRP3 yeast inh 12 and TIM10 inh 12.
O=C(O)CCS(=O)(=O)c1nc(-c2cccs2)cc(C(F)(F)F)n1 was read as tim23-1 inh 26, tim10-1 inh 26, PfHsp90 yeast 2 32, NLRP3 yeast inh -2 and TIM10 inh 29.
CCOC(=O)c1cc(NC(=O)Nc2ccccc2OC)c(C)nc1C was read as tim23-1 inh 11, tim10-1 inh 41*, PfHsp90 yeast 2 -2, NLRP3 yeast inh 6, TIM10 inh 20 and tim10-1 conf 22.
N/C(Cc1cccc2ccccc12)=N\OC(=O)COc1ccccc1 was read as tim23-1 inh 41, tim10-1 inh 38, PfHsp90 yeast 2 -5, NLRP3 yeast inh 25 and TIM10 inh 33.
`O=S(=O)(N1CCCCC1)N1CCN(CC(O)COc2ccc3cc(Br)ccc3c2)CC1` (stereo not given) gave tim23-1 inh 19, tim10-1 inh 45*, NLRP3 yeast inh 31, TIM10 inh 36 and tim10-1 conf 26.
Screening Oc1c(C=Nc2cccnc2)sc2ccccc12 returned tim23-1 inh -1, tim10-1 inh 4, PfHsp90 yeast 2 12, NLRP3 yeast inh 20 and TIM10 inh 21.
For O=S1(=O)N=C(N2CCCC2)c2ccccc21 the results were tim23-1 inh -7, tim10-1 inh 6, PfHsp90 yeast 2 -5, NLRP3 yeast inh 12 and TIM10 inh 0.
`CC1CCN(C(=O)CCc2ccc(Oc3cc([N+](=O)[O-])cc([N+](=O)[O-])c3)cc2)CC1` gave tim23-1 inh 46, tim10-1 inh 51*, PfHsp90 yeast 2 -4, NLRP3 yeast inh 33, TIM10 inh 29 and tim10-1 conf 41*.
For CCC(C)Nc1nc(N)c([N+](=O)[O-])c(Nc2cc(OC)ccc2OC)n1 (stereo not given) the results were tim23-1 inh 38, tim10-1 inh 40*, PfHsp90 yeast 2 -135, NLRP3 yeast inh 13, TIM10 inh 32 and tim10-1 conf 15.
